Consider 31 molecules from ChEMBL document CHEMBL4513216, “Probing the Open Global Health Chemical Diversity Library for Multistage-Active Starting Points for Next-Generation Antimalarials” (ACS Infect Dis, 2020).

Hit rate of the full screen: of about 68,000 compounds, about 2,700 (4%) showed an effect of 50% or more. For the sample, strong results were picked, then their nearest neighbours and some compounds at random.

This experiment relates to Plasmodium berghei. As to the kind of experiment: Screen against P. berghei liver stage (PbLuc), transformed with Luciferase, at 2uM. Type of experiment: functional, HepG2. The settings on record: tested at 2 uM.
Turning to `O=C(NCC1CCOCC1)c1cc(-c2ccncc2)c2cnccc2n1`, the INHIBITION was determined as 10.89%.

`NC(=O)COc1cccc(CN2CCCC2c2ccc[nH]2)c1` (stereo unspecified): the INHIBITION worked out at -4.58%.

For `Cc1ccsc1CNC1CCCN(Cc2noc(C3CC3)n2)C1` (stereo unspecified), the INHIBITION is on record as 17.59%.

For the molecule `CC(=O)c1ccc(CNC(=O)c2cc(C#N)cn2C)nc1C`, the INHIBITION was -2.44%.

For `CC(C)(C)c1n[nH]c(C2CN(C(=O)c3ccsc3)CCO2)n1` (stereo unspecified), the INHIBITION came out at 31.19%.

On to `COCC(C)(C#N)NC(=O)c1cn(-c2cccc(Cl)c2F)nn1` (stereo unspecified), for which the INHIBITION is reported as -10.98%.

On to `CN(CCCSc1ccccc1)C(=O)Cn1ncc(N(C)C)cc1=O`, for which the INHIBITION amounted to 8.2%.

As to `CC(C)CNC(=O)[C@H]1CCS(=O)(=O)[C@@H]2CN(Cc3cccnc3)C[C@H]12`, the INHIBITION was 35.07%.

For `Cc1ccc2c(c1)C(=O)NCC1(CCN(C(=O)c3scnc3C)CC1)O2`, the INHIBITION is -2.31%.

`Cn1cc(C(=O)Nc2cccc(CCN3CCCC3)c2)ccc1=O`: the INHIBITION turned out to be -51.94%.

Consider `CCSC1=Nc2c(cnn2-c2ccc(Cl)cc2)C2=NCCCN12`, for which the INHIBITION turned out to be 51.78%.

Regarding `O=C(CCc1cccc(Cl)c1)NS(=O)(=O)Cc1ccon1`, the INHIBITION stood at 41.05%.

For the molecule `CN1CC2(CCCN(Cc3nnc(-c4cccc(F)c4)o3)C2)OC1=O` (stereo unspecified), the INHIBITION turned out to be 54.49%.

Consider `CC(c1ccco1)N(C)C(=O)NCCOc1ccc(C#N)cc1` (stereo unspecified), for which the INHIBITION was -6.73%.

Consider `CC(=O)N(Cc1ncc(C)o1)C1CCN(CCc2cccs2)C1` (stereo unspecified), for which the INHIBITION came to 64.16%.

`O=C1C[C@H]2[C@@H](CCN2C(=O)Cc2ccsc2)N1Cc1cccnc1`: the INHIBITION came to 52.91%.

Regarding `CS(=O)(=O)NCCCN1CCCC1c1ccsc1` (stereo unspecified), the INHIBITION was 51.46%.

Turning to `CCOCc1nnc(NCc2cccc(C)c2)o1`, the INHIBITION is listed as 55.39%.

Take `CCC(=O)Nc1cc(Cl)ccc1C(=O)N(C)Cc1noc(CC)n1`: the INHIBITION is listed as 1.1%.

`O=C(CCc1ccc(Cl)s1)NCc1nnc2n1CCCCC2`: the INHIBITION was 58.05%.

As for `COc1ccc(CC(=O)N2CC[C@@H]3[C@H](CC2)N(C)CCS3(=O)=O)cc1`, the INHIBITION is 24.64%.

Take `CCC(O)CN1CCN(C(=O)c2cccn2Cc2ccncc2)CC1` (stereo unspecified): the INHIBITION is given as -21.72%.

As for `CC(=O)NCCNC(=O)NCCCc1cccc(F)c1`, the INHIBITION came to 31.55%.

`Cc1ccc(C(=O)N2CCC(Oc3cccc(C)c3C)CC2)c(=O)[nH]1`: the INHIBITION is recorded as 7.64%.

As to `COCC(=O)N1CCCCC1c1ccnc(Nc2cnccn2)n1` (stereo unspecified), the INHIBITION is given as 11.55%.

Consider `O=C(c1ccc2ccccc2c1)C1CCCN(C(=O)Cn2cnnn2)C1` (stereo unspecified), for which the INHIBITION was 56.38%.

With `COc1cc(CNCc2ccnc(N3CCCC3)c2)cc(OC)c1`, the INHIBITION is -2.71%.

In the case of `CN(CCc1cn[nH]c1)C(=O)C(c1ccc(F)cc1)N(C)C` (stereo unspecified), the INHIBITION was determined as 38.67%.

Regarding `CCc1cnc(CNC(=O)NC2CC(C)(C)OC2(C)C)s1` (stereo unspecified), the INHIBITION worked out at -1.45%.

On to `COCCN1CCC(NCc2c(F)cccc2F)C1` (stereo unspecified), for which the INHIBITION is on record as 28.54%.

With `N#Cc1ccccc1N1CCCN(C(=O)CCc2cccs2)CC1`, the INHIBITION amounted to 16.08%.
